Experimental data as given in the supplement of paper PMC10981050.
“And” between values parts separate entries of the source, which are not always exact repeats. Equal values may be shown once. Where a name gives a salt, the structure may show the parent alone.

How the values were obtained:
Test in all cases: cell viability relative to vehicle control; higher = less cytotoxic
Conditions in all cases: 10 µM
K562 = tested on: K562
Method in brief: (§1)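 Screening covered the Selleck bioactive, kinase and epigenetic probe libraries, less identity-inconsistent compounds, on CRISPR-edited mutant clones and isogenic wild-type clones of four leukaemia lines. Cells, at 2000 per well in 50 µL medium, received a single 10 µM acoustically dispensed dose. After 48 h the supernatant was removed and CellTiter-Glo luminescence was read. Viability was analysed in Genedata Screener as percent of the on-plate vehicle control.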

MARIMO = tested on: MARIMO
Method in brief: as §1

MOLM14 = tested on: MOLM14
Method in brief: as §1

OCI-AML2 = tested on: OCI-AML2
Method in brief: as §1

SMILES	cell viability (K562; SRSF2 genotype: SRSF2 P95H/wt)	cell viability (K562; SRSF2 genotype: SRSF2 wt/wt)	cell viability (MARIMO; SRSF2 genotype: SRSF2 P95H/wt)	cell viability (MARIMO; SRSF2 genotype: SRSF2 wt/wt)	cell viability (MOLM14; SRSF2 genotype: SRSF2 P95H/wt)	cell viability (MOLM14; SRSF2 genotype: SRSF2 wt/wt)	cell viability (OCI-AML2; SRSF2 genotype: P95H/wt)	cell viability (OCI-AML2; SRSF2 genotype: wt/wt)
CC(C)(C)n1nc(-c2ccc(Cl)cc2)c2c(N)ncnc21	56.2% and 78.5%	63.3%	84.6%	104%	66%	67.3%	80%	78.3%
C=CC(=O)Nc1cccc(C)c1Nc1ncc2cc(-c3c(Cl)c(OC)cc(OC)c3Cl)ccc2n1	29.7% and 25.7%	35.1%	47.6%	55.7%	6.84%	4.93%	6.53%	11.9%
Cc1cccc(C#Cc2ccccc2)n1	97.1% and 102%	104%	102%	94.5%	111%	110%	89.3%	87.5%
Cc1cc(-n2c(=O)[nH]c(=O)n(C)c2=O)ccc1Oc1ccc(SC(F)(F)F)cc1 [Toltrazuril]	105% and 104%	103%	107%	109%	99.7%	101%	105%	104%
Cc1cc(NS(=O)(=O)c2ccc(N)cc2)nc(C)n1 [sulfaisodimidine]	103%	112%	106%	101%	106%	106%	112%	102%
CCCCS(=O)(=O)N[C@@H](Cc1ccc(OCCCCC2CCNCC2)cc1)C(=O)O [Tirofiban Hydrochloride]	94.8% and 103%	96%	89.6%	104%	101%	99.6%	100%	107%
CN(C)CC(c1ccc(O)cc1)C1(O)CCCCC1 (stereo not drawn) [Desvenlafaxine Succinate]	96.4% and 90.5%	101%	98.4%	103%	98.4%	100%	100%	90%
O=C1Nc2ccccc2C1=O [Isatin]	97.1% and 106%	100%	101%	105%	103%	105%	106%	96.5%
C=C1C(=O)O[C@H]2[C@H]1CC/C(C)=C/CC[C@@]1(C)O[C@@H]21 [Parthenolide ((-)-Parthenolide)]	18.9% and 9.99%	26.7%	8.78%	8.07%	1.59%	0.67%	0.71%	0.34%
CC(=O)c1ccccc1O [2'-Hydroxyacetophenone]	101% and 100%	99.4%	99.1%	96.6%	105%	101%	102%	105%
C/C(=C\CO)CCC[C@H](C)CCC[C@H](C)CCCC(C)C [Phytol]	97% and 93.1%	96%	89.1%	103%	85.5%	92.6%	80.5%	82.6%
NC(C=O)C(O)C(O)C(O)CO (stereo not drawn) [Glucosamine sulfate]	99.5% and 102%	100%	101%	105%	104%	108%	104%	104%
CN1C(=O)[C@@H](NC(=O)c2cc(Cc3ccccc3)on2)COc2ccccc21	105% and 100%	105%	98.9%	102%	110%	110%	99.6%	99.8%
C[C@H](CCC(=O)NCCS(=O)(=O)O)[C@H]1CC[C@H]2[C@@H]3[C@H](O)C[C@@H]4C[C@H](O)CC[C@]4(C)[C@H]3C[C@H](O)[C@]12C [Taurocholic acid sodium salt hydrate]	110% and 102%	107%	107%	108%	103%	111%	106%	107%
CCN(CCO)CCCOc1ccc2c(Nc3cc(CC(=O)Nc4cccc(F)c4)[nH]n3)ncnc2c1 [Barasertib (AZD1152-HQPA)]	70.7% and 93.2%	81%	73.2%	68.2%	13.9%	7.61%	29.1%	36.6%
CCOc1ccc2ccccc2c1C(=O)N[C@@H]1C(=O)N2[C@@H]1SC(C)(C)[C@@H]2C(=O)O [Nafcillin Sodium]	106%	101%	104%	115%	101%	108%	98%	107%
CC(C)(C)NS(=O)(=O)c1cncc(-c2cc(F)c3nc(N)nn3c2)c1	100% and 102%	101%	93.8%	93.9%	92.5%	103%	81.1%	80.8%
NC(=O)c1cn(Cc2c(F)cccc2F)nn1 [Rufinamide (Banzel)]	101% and 104%	106%	106%	108%	107%	107%	113%	103%
CNS(=O)(=O)Nc1nccc(Cc2c(C)c3ccc(Oc4ncccn4)cc3oc2=O)c1F	59.5% and 66.4%	72.2%	36%	36.9%	44.7%	30.6%	37.6%	40.4%
CC(C)c1cc2c(c(O)c1O)[C@@]13CCCC(C)(C)[C@@H]1C[C@@H]2OC3=O [Carnosol]	43.3% and 33.8%	61.7%	4.39%	0.77%	6.11%	5.25%	5.94%	1.96%
COc1ccc(Oc2cc(C)c(-c3csc(NC(=O)c4ccncc4)n3)c(C)c2)cc1	43.7% and 37.3%	36.9%	37.8%	37.6%	42.4%	25.9%	47.8%	32.2%
